Data: PubChem BioAssay AID1159580 (chemical genetic matrix, 2015)
Hit rate of the full screen: of about 5,500 compounds, about 2,000 (36%) were called active. Inconclusive results (about 18%) are left out. Cut-off read from the data, not from the text of the source: active = normalized growth mostly below about 0.91 (no sharp cut-off); inconclusive = no clear call, values can overlap the other calls; inactive = mostly above about 0.92. Some of the results follow.

Test: chemical genetic growth profiling, strain panel (AID 1159580);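 note: tested at 20 µM; growth read once vehicle control cultures reached saturation at 30 °C; 1 = growth at the plate median or of vehicle wells; lower values mean less growth of the strain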
Details: growth OD

Measured: normalized growth

c1cncc(C2CCCCN2)c1 (configuration not stated)
inactive: S. cerevisiae deletion strains, locus YJR066W, strain TOR1, hits give low values 0.974 | S. cerevisiae deletion strains, locus YJR075W, strain HOC1, hits give low values 1.03 | S. cerevisiae deletion strains, locus YKL009W, strain mrt4, hits give low values 0.992 | S. cerevisiae deletion strains, locus YKL068W, hits give low values 1 | S. cerevisiae deletion strains, locus YKL085W, strain MDH1 (second series), hits give low values 0.998 | S. cerevisiae deletion strains, locus YKL085W, strain MDH1, hits give low values 0.998 | S. cerevisiae deletion strains, locus YKL160W, strain elf1, hits give low values 0.992 | S. cerevisiae deletion strains, locus YKL190W, strain CNB1, hits give low values 0.99 | S. cerevisiae deletion strains, locus YKR001C, strain vps1, hits give low values 0.986 | S. cerevisiae deletion strains, locus YKR026C, strain gcn3, hits give low values 0.996 | S. cerevisiae deletion strains, locus YKR091W, strain srl3, hits give low values 0.988 | S. cerevisiae deletion strains, locus YLL001W, strain dnm1, hits give low values 0.993 | S. cerevisiae deletion strains, locus YLL026W, hits give low values 0.996 | S. cerevisiae deletion strains, locus YLL041C, strain sdh2, hits give low values 0.991 | S. cerevisiae deletion strains, locus YLR027C, strain aat2, hits give low values 0.999 | S. cerevisiae deletion strains, locus YLR039C, strain RIC1, hits give low values 1.07 | S. cerevisiae deletion strains, locus YLR058C, strain SHM2, hits give low values 1.01 | S. cerevisiae deletion strains, locus YLR102C, strain apc9, hits give low values 1 | S. cerevisiae deletion strains, locus YLR113W, strain HOG1, hits give low values 0.997 | S. cerevisiae deletion strains, locus YLR221C, strain rsa3, hits give low values 0.991 | S. cerevisiae deletion strains, locus YLR258W, strain gsy2, hits give low values 1.02 | S. cerevisiae deletion strains, locus YLR262C, strain YPT6 (second series), hits give low values 0.986 | S. cerevisiae deletion strains, locus YLR262C, strain YPT6, hits give low values 1.06 | S. cerevisiae deletion strains, locus YLR268W, strain sec22, hits give low values 0.968 | S. cerevisiae deletion strains, locus YLR320W, strain mms22, hits give low values 0.981 | S. cerevisiae deletion strains, locus YLR330W, strain CHS5, hits give low values 1.03 | S. cerevisiae deletion strains, locus YLR342W, strain FKS1 (second series), hits give low values 1.02 | S. cerevisiae deletion strains, locus YLR342W, strain FKS1, hits give low values 0.986 | S. cerevisiae deletion strains, locus YLR357W, strain rsc2, hits give low values 0.959 | S. cerevisiae deletion strains, locus YLR370C, strain arc18, hits give low values 0.988 | S. cerevisiae deletion strains, locus YLR371W, strain rom2, hits give low values 0.985 | S. cerevisiae deletion strains, locus YLR384C, strain iki3, hits give low values 0.98 | S. cerevisiae deletion strains, locus YLR418C, strain cdc73, hits give low values 0.995 | S. cerevisiae deletion strains, locus YML016C, strain PPZ1, hits give low values 1.02 | S. cerevisiae deletion strains, locus YML032C, strain rad52, hits give low values 1.01 | S. cerevisiae deletion strains, locus YML120C, strain ndi1, hits give low values 0.998 | S. cerevisiae deletion strains, locus YML124C, strain tub3, hits give low values 0.998 | S. cerevisiae deletion strains, locus YMR058W, strain fet3, hits give low values 0.993 | S. cerevisiae deletion strains, locus YMR078C, strain ctf18, hits give low values 0.999 | S. cerevisiae deletion strains, locus YMR125W, strain sto1, hits give low values 0.981 | S. cerevisiae deletion strains, locus YMR129W, hits give low values 0.99 | S. cerevisiae deletion strains, locus YMR205C, strain PFK2, hits give low values 1.02 | S. cerevisiae deletion strains, locus YMR223W, strain ubp8, hits give low values 1.01 | S. cerevisiae deletion strains, locus YMR231W, strain pep5, hits give low values 0.981 | S. cerevisiae deletion strains, locus YMR307W, strain GAS1, hits give low values 1.11 | S. cerevisiae deletion strains, locus YNL067W, strain RPL9B, hits give low values 1.01 | S. cerevisiae deletion strains, locus YNL071W, strain lat1, hits give low values 0.998 | S. cerevisiae deletion strains, locus YNL153C, strain GIM3, hits give low values 1.02 | S. cerevisiae deletion strains, locus YNL183C, strain NPR1, hits give low values 0.965 | S. cerevisiae deletion strains, locus YNL209W, strain ssb2, hits give low values 0.991 | S. cerevisiae deletion strains, locus YNL233W, strain BNI4, hits give low values 1.03 | S. cerevisiae deletion strains, locus YNL248C, strain rpa49, hits give low values 0.987 | S. cerevisiae deletion strains, locus YNL250W, strain rad50, hits give low values 1.01 | S. cerevisiae deletion strains, locus YNL271C, strain bni1, hits give low values 0.996 | S. cerevisiae deletion strains, locus YNL298W, strain CLA4, hits give low values 0.988 | S. cerevisiae deletion strains, locus YNL307C, strain MCK1, hits give low values 0.997 | S. cerevisiae deletion strains, locus YNL322C, strain KRE1 (second series), hits give low values 0.985 | S. cerevisiae deletion strains, locus YNR049C, strain mso1, hits give low values 0.99 | S. cerevisiae deletion strains, locus YNR052C, strain pop2, hits give low values 0.995 | S. cerevisiae deletion strains, locus YOL012C, strain htz1 0.806 | S. cerevisiae deletion strains, locus YOL147C, strain pex11, hits give low values 0.991 | S. cerevisiae deletion strains, locus YOR001W, strain rrp6, hits give low values 0.994 | S. cerevisiae deletion strains, locus YOR061W, strain CKA2, hits give low values 1.01 | S. cerevisiae deletion strains, locus YOR069W, strain VPS5, hits give low values 0.993 | S. cerevisiae deletion strains, locus YOR070C, strain gyp1, hits give low values 0.978 | S. cerevisiae deletion strains, locus YOR080W, strain dia2, hits give low values 0.982 | S. cerevisiae deletion strains, locus YOR083W, strain WHI5, hits give low values 1 | S. cerevisiae deletion strains, locus YOR106W, strain vam3, hits give low values 0.997 | S. cerevisiae deletion strains, locus YOR136W, strain idh2, hits give low values 0.978 | S. cerevisiae deletion strains, locus YOR144C, strain elg1, hits give low values 0.996 | S. cerevisiae deletion strains, locus YOR184W, strain ser1, hits give low values 1 | S. cerevisiae deletion strains, locus YOR231W, strain MKK1, hits give low values 1 | S. cerevisiae deletion strains, locus YOR265W, strain rbl2, hits give low values 1.01 | S. cerevisiae deletion strains, locus YOR270C, strain vph1, hits give low values 1 | S. cerevisiae deletion strains, locus YOR290C, strain snf2, hits give low values 1 | S. cerevisiae deletion strains, locus YOR316C, strain cot1, hits give low values 0.998 | S. cerevisiae deletion strains, locus YPL051W, strain arl3, hits give low values 1.01 | S. cerevisiae deletion strains, locus YPL078C, strain atp4, hits give low values 0.994 | S. cerevisiae deletion strains, locus YPL106C, strain sse1, hits give low values 0.972 | S. cerevisiae deletion strains, locus YPL240C, strain hsp82, hits give low values 0.992 | S. cerevisiae deletion strains, locus YPL256C, strain CLN2, hits give low values 0.997 | S. cerevisiae deletion strains, locus YPR119W, strain clb2, hits give low values 0.989 | S. cerevisiae deletion strains, locus YPR141C, strain kar3, hits give low values 1 | S. cerevisiae deletion strains, locus YPR163C, strain tif3, hits give low values 0.99 | S. cerevisiae deletion strains, locus YPR167C, strain met16, hits give low values 0.999 | S. cerevisiae deletion strains, strain wtn01, hits give low values 0.957 | S. cerevisiae strains, strain wild type, hits give low values 1.01
